# Screening data (PubChem)
# This is a sample that favours compounds with a hit; in the whole collection about 11% have one here.
# IMPase Li cell = qHTS Assay for Identifying the Cell-Membrane Permeable IMPase Inhibitors: Potentiation with Lithium; CHO-M1 cells, IP1 TR-FRET (IP-One), carbachol + lithium; AID 1457, 2008; Potency, µM (titrated, usually from 59.4 µM), for the others: at the top dose activity, negative = IMPase inhibition, hits mostly inhibitors; actives 0.35% (n = 210,000);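 further: IP1 builds up when IMPase is blocked and the TR-FRET signal falls; potency means the concentration at half of the fitted maximal effect; plate controls were basal vehicle for no effect and high inhibitor control for full effect; nearly all actives have a fitted effect of over 50% in size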
#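 Test compounds were applied to CHO-M1 cells previously cultured for 16–30 h at 2000 per well. A small lithium amount accompanied them; after 30 min at 37C, IP1 was quantified by TR-FRET.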
# PNC assembly inh = High Content Assay for Compounds that inhibit the Assembly of the Perinucleolar Compartment. PC3M PTB-GFP, PNC prevalence imaging, 16 h; active compounds read low. activity change (PNC), negative = inhibition, % at 10 µM. actives 3.1% (n = 140,000);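 active means readout at or below -70, meaning at least 70% loss of cells showing the perinucleolar compartment, a nuclear body marking cancer cells; inconclusive means readout between -30 and a set limit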;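 further: plate controls were DMSO wells for no effect and camptothecin positive control wells for full effect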
#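 Read-out is percentage of cells bearing a perinucleolar compartment, from automated 20x imaging of fixed, Hoechst-stained PC3M PTB-GFP cells. Cells were seeded 4 h, then exposed 16 h to compound (23 nl of library stock) in duplicate plates.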
# HPGD inh = qHTS Assay for Inhibitors of HPGD (15-Hydroxyprostaglandin Dehydrogenase) | 15-hydroxyprostaglandin dehydrogenase [NAD(+)] (Homo sapiens), P15428 | purified HPGD, NADH fluorescence kinetic, PGE2 substrate | Potency, µM, without a hit: at the highest dose activity change, negative = inhibition, most hits filed as inhibitors | actives 4.3% (n = 150,000); active means well fitted inhibition curve with a large enough effect, not every such curve was filed as active; inconclusive means small, poorly fitted or top-dose-only effect, or another doubt; inactive means no such curve, though single readings can be large or run the other way; further: potency means the concentration at half of the fitted maximal effect
#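 NADH formation kinetics: reaction with 30 uM PGE2 and 1 mM NAD+ (final), 20 nM enzyme, Tris-HCl pH 8 with Tween 20, after 15 min compound preincubation at room temperature. Fluorescence change, last versus first of five reads.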
# ALDH1A1 block = qHTS Assay for Inhibitors of Aldehyde Dehydrogenase 1 (ALDH1A1); Purified ALDH1A1, NADH fluorescence, propionaldehyde substrate; Potency, µM (doses to about 75.3 µM), without a hit: at the highest dose activity, negative = inhibition, hits mostly inhibitors; actives 7.3% (n = 220,000); AID 1030, 2008; active means well fitted inhibition curve with a large enough effect, not every such curve was filed as active; inconclusive means small, poorly fitted or top-dose-only effect, or another doubt; inactive means no such curve, though single readings can be large or run the other way;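 further: potency means the concentration at half of the fitted maximal effect; plate controls were no enzyme wells and a reference inhibitor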
# Target sequence (P00352 whole entry, looked up): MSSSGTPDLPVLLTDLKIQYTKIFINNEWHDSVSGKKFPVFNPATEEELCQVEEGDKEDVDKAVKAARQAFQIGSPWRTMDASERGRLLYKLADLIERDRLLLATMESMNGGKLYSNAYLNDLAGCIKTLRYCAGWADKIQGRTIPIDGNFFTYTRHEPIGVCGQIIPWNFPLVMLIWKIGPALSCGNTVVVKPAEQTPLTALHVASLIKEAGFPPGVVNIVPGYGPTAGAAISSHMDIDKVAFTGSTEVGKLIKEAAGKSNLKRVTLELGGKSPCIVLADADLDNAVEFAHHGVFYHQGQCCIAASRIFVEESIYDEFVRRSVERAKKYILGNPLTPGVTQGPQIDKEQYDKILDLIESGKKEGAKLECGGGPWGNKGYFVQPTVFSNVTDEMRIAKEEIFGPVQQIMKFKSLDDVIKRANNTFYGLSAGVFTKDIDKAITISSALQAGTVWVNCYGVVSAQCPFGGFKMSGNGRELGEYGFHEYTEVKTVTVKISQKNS
# 12-hLO inh = qHTS Assay for Inhibitors of 12-hLO (12-human lipoxygenase) | purified 12-hLO, xylenol orange hydroperoxide absorbance | actives 0.12% (n = 150,000) | Potency, µM (top dose mostly 57.1 µM), inactives show top-dose activity change, negative = inhibition, hits mostly inhibitors; further: potency means the concentration at half of the fitted maximal effect; nearly all actives have a fitted effect of over 55% in size
#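 Hydroperoxide output read as Fe(III)-xylenol orange absorbance, 573-to-405 nm ratio, after 30 min reaction with 40 uM arachidonic acid. Enzyme: 150 nM purified human 12hLO, 15 min compound preincubation; 25 mM Hepes pH 7.0, room temperature.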
# IMPase cell inh = qHTS Assay for Identifying the Cell-Membrane Permeable IMPase Inhibitors | 120,000 tested, under 10 active | CHO-M1 cells, IP1 accumulation, HTRF TR-FRET ratio | inhibition (IP1 accumulation), % at 46.1 µM; active means well fitted curve in the direction sought with a large enough effect in the signal ratio, not every such curve was filed as active; inconclusive means small, poorly fitted or top-dose-only effect, or a change in a side signal; inactive means no such curve, though single readings can be large or run the other way; the % refers to the signal ratio;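 further: cells stimulated with carbachol in lithium chloride buffer; plate controls were DMSO basal wells for no effect and reference inhibitor wells for full effect; higher means more IMPase inhibition seen as more IP1 and lower FRET ratio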
# Target sequence (P97697 whole entry, looked up): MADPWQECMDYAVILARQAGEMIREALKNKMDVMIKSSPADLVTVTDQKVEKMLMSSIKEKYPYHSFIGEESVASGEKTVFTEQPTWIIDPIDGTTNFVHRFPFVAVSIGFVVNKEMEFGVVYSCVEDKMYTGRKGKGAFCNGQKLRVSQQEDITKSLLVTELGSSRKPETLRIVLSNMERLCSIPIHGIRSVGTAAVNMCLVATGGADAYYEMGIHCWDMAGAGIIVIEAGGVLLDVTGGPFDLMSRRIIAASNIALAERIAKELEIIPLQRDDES
#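 CHO-M1 cells (CHO stably expressing M1 receptor), compound up to 46 uM final, stimulated with carbachol (50 uM as added) in buffer with 50mM LiCl, pH 7.4, 30 min at 37C. Cytosolic IP1 read by TR-FRET; AC50 from Hill fits.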
# Active calls of the source: *; u = inconclusive; x = no result given; [ ] = another dose, or the depositor's remark. Unless noted, the call rests on the fitted dose curve; in most records, active means well fitted curve in the direction sought with a large enough effect; inconclusive means small, poorly fitted or top-dose-only effect, or another doubt; inactive means no such curve, though single readings can be large; an effect the other way counts as inactive or inconclusive. Unless noted, on the % scale 0 is the no-effect control and ±100 the full control effect.
SMILES,IMPase Li cell,PNC assembly inh,HPGD inh,ALDH1A1 block,12-hLO inh,IMPase cell inh
N#Cc1cccc(-c2ccc3ncnc(NC4CCNCC4)c3c2)c1,-2%,x,x,-12%,x,x
COc1ccccc1N(C)S(=O)(=O)c1ccc(C(=O)NCC(C)C)cc1,53%[38.3 µM],8,25µM*,-1%,-5%,2
CC1CN(C2CCN(C(=O)COc3ccc(Cl)cc3)CC2)CC(C)O1 (stereo not drawn),40%[38.3 µM],22,-2%,13µM*,-15%,4
COc1ccc(CCn2c3c(c(=O)[nH]c2=O)C(NC(=O)c2ccccc2)(C(F)(F)F)C(=O)N3)cc1OC (stereo not drawn),x,x,x,x,x,-3
Cn1c(N)c(C(=O)Nc2ccc3ccccc3c2)sc1=S,5%[38.3 µM],-10,8.9µM*,13µM*,-9%,-3
OCC1OC(C#Cc2ccccc2)C=CC1O (stereo not drawn),x,x,x,-2%[13.5 µM],x,x
Cc1cc(C)nc(NC(=O)c2ccc([N+](=O)[O-])o2)n1,6%,-86*,12%,-1%,-2%,x
O=C(NNC(=S)Nc1ccccc1)c1ccc2ncccc2c1,15%,x,x,22µM*,x,x
COc1ccc(C(=O)N2CCN(c3cccc(Cl)c3)CC2)cc1,4%,41,4%,4%,4%,8
COc1ccc(C(C)=O)cc1COC(=O)c1ccc(S(=O)(=O)N(C)C)cc1,8%,x,x,7.1µM*,x,x
Cc1cc(NN)nc2ccc(Cl)cc12,-4%,x,x,u,x,x
N#CCSc1ccsc1C(=O)Nc1ccc(F)cc1,16%[38.3 µM],26,32µM*,7.1µM*,-3%,2
CCCCOc1cccc(C2c3c(oc4ccccc4c3=O)C(=O)N2c2ccccn2)c1 (stereo not drawn),x,x,x,x,x,-4
Nc1nnnn1/N=C/c1ccc(N2CCCCC2)c([N+](=O)[O-])c1,25%,-2,-14%,0.071µM*,3%,9
Cc1cccc(NC(=O)N[C@@H](C)C(=O)O)c1,13%[38.3 µM],-113*,-11%,9%,8%,0
O=C(COC(=O)c1cccc(C(F)(F)F)c1)NCc1ccccc1,-6%,107,-2%,8%,1%,x
O=C(O)c1cc2ccccc2c2cc(Br)ccc12,x,x,x,-6%,x,x
Cc1cccc(-n2c(=O)[nH]c3c(C(N)=O)nc(C(C)C)nc32)c1,7%,-100*,u,-15%,1%,-6
O=C(NCCN1CCOCC1)c1cc2sccc2n1Cc1ccc(Cl)cc1,38%[38.3 µM],u,16µM*,u,-2%,5[1.84 µM]
Cc1ccc(C)c(/C(=N\N=C(N)N)C2CC2)c1,-12%,x,-5%,5%[13.5 µM],2%[11.4 µM],x
CCOC(=O)n1ccn(C)c1=S,7%,x,-3%,-2%,-2%,-7[20.6 µM]
CCOC(=O)c1[nH]nc(-c2c(O)cc(C)cc2O)c1-c1csc(C)n1,-12%[38.3 µM],38,-8%,14%,-6%,1
CCOC(=O)c1ccc(COc2ccc(C(C)C)cc2)o1,2%,x,x,-7%,x,x
CS(=O)(=O)Nc1cccc(-c2ccc3ncnc(N4CCOCC4)c3c2)c1,11%,x,x,6%,x,x
O=c1oc2c(O)c(O)cc3c(=O)oc4c(O)c(O)cc1c4c23,-5%,u,0.89µM*,-7%,-4%,u
SMILES,IMPase Li cell,PNC assembly inh,HPGD inh,ALDH1A1 block,12-hLO inh,IMPase cell inh
COc1ccc(-c2oc3ncn4nc(COc5ccc(C)cc5)nc4c3c2-c2ccc(OC)cc2)cc1,x,x,x,x,x,-3
COc1ccc(-c2nc(NC(=O)c3n[nH]c(=O)c4ccccc34)sc2C)cc1,6%,-114*,-13%,0%,0%,x
C=CCc1cccc(C2NC(C(=O)O)CCC2C)c1 (stereo not drawn),x,x,x,5%[13.5 µM],x,x
COc1ccccc1NC(=S)NC(=O)C1CC1,-3%,-7,-6%,3%,-1%,x
Cc1ccc(/C=C/C(=O)O)cc1S(=O)(=O)NCCCO,-5%,3,4%,-7%,0%,-4
CCOC(=O)Cc1cc(=O)n2[nH]c(-c3ccccc3)cc2n1,8%,47,u,u,-1%,-11
CCOc1ccc(OCC)c(NC(=O)c2[nH]c(C)c(C(C)=O)c2C)c1,7.1µM*,14,u,9%,5%,-16
O=S(=O)(NCCSc1nc2ccccc2o1)c1ccccc1,7%[38.3 µM],u,-11%,u,-7%,-7
CCC(=O)c1ccc(N2CCN(C(=O)c3ccccc3F)CC2)c(F)c1,20%,x,x,14µM*,x,x
CC(C)N(C(=O)CSc1nnc(-c2cc3ccccc3cc2O)n1Cc1ccco1)C(C)C,21%[38.3 µM],-3,-20%,-6%,-3%,5
CCOC(=O)CNC(=O)O[C@@H]1Cc2cc(OC)ccc2O[C@H]1c1cccc(OC)c1,9%,x,-8%,5%,x,x
Cn1nnnc1SCC(=O)Nc1ccc(Br)cc1Cl,8%,-100*,-16%,u,-2%,-1
COc1ccc(-c2nc(-c3ccccn3)nc(N3CCN(C)CC3)c2C#N)cc1,4%,x,x,14µM*,x,x
COc1ccc(-c2nc(CSCC(=O)NCc3ccc4c(c3)OCO4)c(C)o2)cc1OC,8%,-92*,u,1%,-4%,12
O=C1c2ccccc2C(=O)N1CCCSc1nc2ccccc2o1,-1%[38.3 µM],-10,20µM*,u,-6%,9
O=C(CSc1nnc(-c2ccccc2Cl)o1)N1CCCCC1,16%[38.3 µM],2,25µM*,u,0%,-8
c1cncc(CNc2ncncc2-c2ccoc2)c1,2%,x,x,u,x,x
Cc1ccc(SCCNC(=O)c2ccccc2C)cc1,40%[38.3 µM],16,16µM*,5%,-4%,6
